Measurements published in PubChem BioAssay AID651739 (Broad Institute, 2012).
Among all 5,600 compounds or so, about 4,100 (73%) were called active. Not shown: some 4% with an inconclusive outcome. The set was probably picked from earlier hits. Not all results are given here. Unmarked numbers belong to inactive results.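 The calls were made as follows: active = mean replicate inhibition above about 95% and at least 55% of replicates individually reaching it (limit read from the data); inconclusive = only one of the two criteria is met; inactive = neither criterion is met.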

test: T. cruzi intracellular proliferation inhibitors, confirmation, cell-based, NIH3T3 host, beta-gal parasite, luminescence, cherry-pick (AID 651739); conditions: T. cruzi beta-gal in NIH3T3, GalScreen luminescence, 90 h; at 8.35 µM; stronger effect = higher value

| Compound | inhibition |
| --- | --- |
| C[C@@H]1CN([C@H](C)CO)C(=O)Cc2cc(NC(=O)c3ccncc3)ccc2O[C@H]1CN(C)Cc1ccc(-c2ccccc2)cc1 | 109% (active) |
| C[C@H](CO)N1C[C@H](C)[C@@H](CN(C)S(=O)(=O)c2cccc(F)c2)OCc2ccccc2-c2c(n(C)c3ccccc23)C1=O | 99.6% (active) |
| C[C@@H]1CN([C@@H](C)CO)S(=O)(=O)c2ccc(-c3cccc(F)c3)cc2O[C@@H]1CN(C)S(=O)(=O)c1ccccc1 | 104% (active) |
| COc1ccc(CN(C)C[C@H]2Oc3ccc(NS(=O)(=O)c4ccc(Cl)cc4)cc3CC(=O)N([C@@H](C)CO)C[C@H]2C)cc1 | 100% (active) |
| C[C@H](CO)N1C[C@H](C)[C@H](CN(C)Cc2ccncc2)Oc2cc(-c3ccncc3)ccc2S1(=O)=O | 92.9% |
| C[C@H]1CN([C@@H](C)CO)C(=O)Cc2cc(NC(=O)Cc3cn(C)c4ccccc34)ccc2O[C@@H]1CN(C)Cc1ccc(C(F)(F)F)cc1 | 104% (active) |
| C[C@H](CO)N1C[C@H](C)[C@@H](CN(C)S(=O)(=O)c2ccccc2F)Oc2ncc(C#Cc3ccccc3F)cc2C1=O | 106% (active) |
| C[C@@H]1CN([C@@H](C)CO)S(=O)(=O)c2ccc(C#Cc3ccc(F)cc3)cc2O[C@H]1CN(C)C(=O)c1ccccn1 | 108% (active) |
| CC(C)(O)C#Cc1ccc([C@@H]2[C@H](CO)N3CCCCN(C(=O)c4cccc(F)c4)C[C@@H]23)cc1 | 76.7% |
| C[C@@H]1CN([C@H](C)CO)C(=O)c2cc(NS(=O)(=O)c3ccc(Cl)cc3)ccc2O[C@@H](C)CCCCO[C@H]1CN(C)Cc1ccccc1 | 97.6% (active) |
| C[C@H](CO)N1C[C@H](C)[C@@H](CN(C)S(=O)(=O)c2ccccc2)Oc2ncc(C#Cc3ccccc3F)cc2C1=O | 111% (active) |
| COc1cccc(S(=O)(=O)N2CCCCN3[C@H](CO)[C@H](c4ccc(C#CC5CC5)cc4)[C@H]3C2)c1 | 105% (active) |
| C[C@@H]1CN([C@H](C)CO)C(=O)c2cccc(NC(=O)c3cnccn3)c2O[C@@H]1CN(C)Cc1ccc(C(=O)Nc2ccccc2N)cc1 | 92.4% |
| CCCC#Cc1ccc2c(c1)O[C@@H](CN(C)C(=O)c1ccccc1F)[C@H](C)CN([C@H](C)CO)S2(=O)=O | 105% (active) |
| C[C@H]1CCCCO[C@H](CN(C)Cc2ccccc2)[C@@H](C)CN([C@@H](C)CO)C(=O)c2cc(NC(=O)c3ccccc3)ccc2O1 | 113% (active) |
| C[C@@H]1CN([C@@H](C)CO)S(=O)(=O)c2ccc(C#CCN(C)C)cc2O[C@H]1CN(C)C(=O)C1CC1 | 110% (active) |
| C[C@@H]1CN([C@H](C)CO)C(=O)c2cccc(NC(=O)NC3CCCCC3)c2O[C@H]1CN(C)Cc1ccc(C(F)(F)F)cc1 | 89.1% |
| Cc1cccc(-c2ccc([C@@H]3[C@H](CO)N4CCCCN(C(=O)c5ccc6c(c5)OCO6)C[C@@H]34)cc2)c1 | 105% (active) |
| COc1ccccc1-c1ccc2c(c1)O[C@H](CN(C)S(=O)(=O)c1ccc(C)cc1)[C@@H](C)CN([C@H](C)CO)S2(=O)=O | 93.9% |
| C[C@H](CO)N1C[C@H](C)[C@@H](CN(C)S(=O)(=O)c2ccc(F)cc2)Oc2cc(C3=CCCC3)ccc2S1(=O)=O | 94.1% |
| C[C@@H]1CN([C@H](C)CO)S(=O)(=O)c2ccc(C3=CCCC3)cc2O[C@H]1CN(C)Cc1ccccc1F | 99.3% (active) |

| Compound | inhibition |
| --- | --- |
| C[C@@H]1CN([C@@H](C)CO)C(=O)c2cc(NC(=O)Nc3ccc4c(c3)OCO4)ccc2O[C@@H]1CN(C)Cc1ccc(Oc2ccccc2)cc1 | 101% (active) |
| COCC(=O)N(C)C[C@@H]1Oc2ncc(C#Cc3ccccc3OC)cc2C(=O)N([C@@H](C)CO)C[C@H]1C | 109% (active) |
| C[C@@H]1CCCCO[C@@H](CN(C)Cc2ccc3c(c2)OCO3)[C@@H](C)CN([C@@H](C)CO)C(=O)c2cc(NC(=O)Nc3ccccc3)ccc2O1 | 110% (active) |
| C[C@@H]1CN([C@H](C)CO)C(=O)c2cc(NS(=O)(=O)c3cccs3)ccc2O[C@@H](C)CCCCO[C@H]1CN(C)Cc1ccc(C(F)(F)F)cc1 | 101% (active) |
| O=C(C1CC1)N1CCCCN2[C@H](CO)[C@H](c3ccc(-c4cccc(F)c4)cc3)[C@H]2C1 | 99.1% (active) |
| Cc1ccc(S(=O)(=O)N(C)C[C@@H]2Oc3c(NC(=O)c4nc5ccccc5s4)cccc3C(=O)N([C@H](C)CO)C[C@@H]2C)cc1 | 95.2% (active) |
| C[C@@H]1CCCCO[C@H](CN(C)S(=O)(=O)c2ccc(F)cc2)[C@H](C)CN([C@@H](C)CO)C(=O)c2cc(NS(=O)(=O)c3ccccc3)ccc2O1 | 109% (active) |
| C[C@H]1CN([C@@H](C)CO)C(=O)CCCn2cc(nn2)CO[C@H]1CN(C)C(=O)c1ccccc1 | 103% (active) |
| O=C(c1cccnc1)N1CCCCN2[C@@H](CO)[C@H](c3ccc(C#Cc4ccccc4)cc3)[C@@H]2C1 | 112% (active) |
| CN1c2ccc(-c3ccccc3)cc2[C@H]2[C@H](CCN2C(=O)Cc2ccccn2)[C@H]1CO | 88.9% |
| COc1ccc(NC(=O)N(C)C[C@@H]2OCCCC[C@@H](C)Oc3ccc(NS(=O)(=O)c4ccc(Cl)cc4)cc3C(=O)N([C@H](C)CO)C[C@H]2C)cc1 | 104% (active) |
| CC(=O)N1[C@H](CNC(=O)C2CC2)[C@@H](c2ccc(-c3cccc(F)c3)cc2)[C@@H]1CO | 19.2% |
| N#C[C@@H]1[C@@H](c2ccc(/C=C/c3ccccc3)cc2)[C@@H](CO)N1C(=O)C1CC1 | 108% (active) |
| CS(=O)(=O)N1[C@@H](C#N)[C@H](c2ccc(C#CC3CCCCC3)cc2)[C@@H]1CO | 103% (active) |
| O=C(c1ccccc1F)N1C[C@H]2[C@@H](c3ccccc31)[C@@H](CO)N2C(=O)c1ccc(F)cc1 | 46.6% |
| C[C@H]1CN([C@@H](C)CO)S(=O)(=O)c2ccc(C#CC3CCCC3)cc2O[C@H]1CN(C)C(=O)Cc1ccncc1 | 110% (active) |
| O=C(CN1CCOCC1)N1CCCCN2[C@H](CO)[C@H](c3ccc(-c4ccccc4)cc3)[C@@H]2C1 | 73.7% |
| O=S(=O)(c1ccc(F)cc1)N1CCCCN2[C@H](C1)[C@H](c1ccc(C3=CCCCC3)cc1)[C@@H]2CO | 106% (active) |
| C[C@H](O)C#Cc1ccc([C@@H]2[C@H]3CN(S(=O)(=O)c4ccccc4)CCCCN3[C@H]2CO)cc1 | 32.8% |
| O=C(Nc1cc(Cl)cc(Cl)c1)N[C@H]1CC[C@@H](CCNS(=O)(=O)c2cccc(F)c2)O[C@H]1CO | 113% (active) |
| Cc1cccc(-c2ccc([C@@H]3[C@@H](CO)N4CCCCN(S(=O)(=O)c5cccs5)C[C@H]34)cc2)c1 | 106% (active) |

| Compound | inhibition |
| --- | --- |
| C[C@@H]1CN([C@H](C)CO)S(=O)(=O)c2ccc(C#CC3CCCC3)cc2O[C@@H]1CN(C)Cc1cccnc1 | 98.8% (active) |
| O=C(c1ccccn1)N1CC[C@@H]2[C@H]1c1cc(-c3ccccc3)ccc1N[C@@H]2CO | 107% (active) |
| O=C(Nc1ccc2c(c1)[C@@H]1C[C@H](CC(=O)N3CCOCC3)O[C@@H](CO)[C@@H]1O2)c1ccc2c(c1)OCO2 | 13.5% |
| C[C@@H]1CN([C@H](C)CO)C(=O)c2cccc(NC(=O)c3ccc(-c4nccs4)cc3)c2O[C@@H]1CN(C)C(=O)Nc1ccc(C(F)(F)F)cc1 | 104% (active) |
| O=C(CN1CCOCC1)N1CCCCN2[C@@H](CO)[C@H](c3ccc(/C=C/c4ccccc4)cc3)[C@@H]2C1 | 99.6% (active) |
| OC[C@@H]1Nc2ccc(-c3cccc(F)c3)cc2[C@H]2[C@@H]1CCN2Cc1ccncc1 | 114% (active) |
| C[C@@H]1CCCCO[C@H](CN(C)C(=O)NC2CCCCC2)[C@H](C)CN([C@H](C)CO)C(=O)c2cc(NC(=O)Nc3ccc(F)cc3)ccc2O1 | 97.3% (active) |
| O=C(Nc1ccccc1)N1CCCCN2[C@H](CO)[C@@H](c3ccc(C#Cc4ccccn4)cc3)[C@H]2C1 | 90% |
| C[C@@H]1CN([C@H](C)CO)C(=O)c2cc(/C=C/c3ccccc3)cnc2O[C@@H]1CN(C)Cc1ccncc1 | 86.1% |
| C[C@@H]1CCCCO[C@H](CN(C)Cc2ccc(C(F)(F)F)cc2)[C@H](C)CN([C@H](C)CO)C(=O)c2cc(NC(=O)Nc3ccc(F)cc3)ccc2O1 | 96.3% (active) |
| COc1ccc(NC(=O)Nc2ccc3c(c2)C(=O)N([C@H](C)CO)C[C@@H](C)[C@H](CN(C)Cc2ccc(Cl)c(Cl)c2)OCCCC[C@@H](C)O3)cc1 | 98.8% (active) |
| C[C@@H]1CN([C@@H](C)CO)C(=O)c2cc(NC(=O)Nc3cccc4ccccc34)ccc2O[C@@H](C)CCCCO[C@H]1CN(C)Cc1ccccc1 | 107% (active) |
| Cc1noc(C)c1S(=O)(=O)N(C)C[C@H]1Oc2ccc(N(C)C)cc2CC(=O)N([C@H](C)CO)C[C@@H]1C | -37.8% |
| Cc1ccc(-c2ccc([C@H]3[C@H](CO)N4CCCCN(Cc5cncnc5)C[C@@H]34)cc2)cc1 | 102% (active) |
| O=C(Nc1ccccc1F)N1CCCCN2[C@H](CO)[C@@H](c3ccc(-c4cccnc4)cc3)[C@H]2C1 | 61.1% |
| O=C(CN1CCOCC1)N1CCCCN2[C@@H](CO)[C@H](c3ccc(-c4ccccc4)cc3)[C@@H]2C1 | 81.6% |
| O=C(C[C@@H]1C[C@H]2c3cc(NC(=O)C4CCC4)ccc3O[C@H]2[C@@H](CO)O1)NCc1ccc2c(c1)OCO2 | 12.6% |
| COc1ccc(S(=O)(=O)Nc2ccc3c(c2)C(=O)N([C@@H](C)CO)C[C@H](C)[C@H](CN(C)Cc2ccc(C(F)(F)F)cc2)O3)cc1 | 104% (active) |
| Cc1ccccc1S(=O)(=O)N1CC[C@H]2[C@H](CO)Nc3ccc(-c4cccc(F)c4)cc3[C@H]21 | 105% (active) |
